# Laboratory results taken from PubChem BioAssay AID431 (Sanford-Burnham Center for Chemical Genomics, 2006).
# Among all 63,000 compounds or so, about 1,100 (1.7%) were called active. The full list was thinned out, with actives kept by preference. Results with a measured potency or affinity are listed apart. Values without a mark were called inactive.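 How the source made its calls: active means compounds whose percent cytotoxicity in the single-dose primary screen, scaled between solvent and toxic-drug controls, exceeds 50; inactive means the rest.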
# Test: cytotoxicity in KRAS-transformed pancreatic duct cells, primary screen, cell-based, fluorescence, HTS (AID 431);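 further: 0% = DMSO solvent wells and 100% = doxorubicin-treated wells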
# Settings: HPDE-C7K KRASV12 cells, Alamar Blue viability, 48 h; at 10 µM; hits give high values
row,Compound,cytotoxicity
1,COc1ccc(-n2c(SCC(=O)c3c(N)n(C)c(=O)n(C)c3=O)nc3ccccc32)cc1,7.4%
2,COc1cc(C(=O)Nc2ccc(S(=O)(=O)N3CCCCC3C)cc2)cc(OC)c1OC (stereo not given),0.7%
3,Cc1nc(-c2ccc3c(c2)OCO3)cs1,-26.4%
4,COc1cccc(-c2nnc(NC(=O)c3ccc(S(=O)(=O)N4CC(C)OC(C)C4)cc3)o2)c1 (stereo not given),-4.2%
5,COc1ccc(-c2cc(-c3cc(F)ccc3O)[nH]n2)cc1OC,8.8%
6,CCOC(=O)c1ccc(-n2c(=O)[nH]c3ccccc3c2=O)cc1,3%
7,Cc1c(-c2nc(N)nc(Nc3ccccc3)n2)oc2ccccc12,68.7% (active)
8,Clc1ccc2[nH]c3c(NCC4CCCO4)ncnc3c2c1 (stereo not given),57.6% (active)
9,Cc1ccc(/C(C#N)=C\c2cn(C)c3ccccc23)cc1,35.2%
10,CCc1nnc(NC(=O)c2ccc(COc3ccc(C)cc3)o2)s1,-2.5%
11,Cc1sc2ncnc(Sc3nnnn3-c3ccccc3)c2c1C,101% (active)
12,CN1CCN(c2nc(-c3cccnc3)nc3ccccc23)CC1,-10.1%
13,C(=C\CSc1nnnn1-c1ccccc1)/CSc1nnnn1-c1ccccc1,-12.8%
14,Cc1ccc(N2CC(C(=O)N3CCN(c4ccccc4)CC3)CC2=O)cc1 (stereo not given),30.6%
15,CCCCNc1ncnc2c1cnn2-c1ccc(Cl)cc1,28.5%
16,NC(=O)c1c(NC(NC(=O)c2ccco2)(C(F)(F)F)C(F)(F)F)sc2c1CCCC2,51.3% (active)
17,CCOC(=O)C1=C(CSc2nc(C)ccc2C#N)OC(N)=C(C#N)C1c1cccc(OC)c1OC (stereo not given),57.6% (active)
18,CCOC(=O)C1CCN(C(c2cccnc2)c2c(NC(=O)c3ccco3)sc(C)c2C)CC1 (stereo not given),82.5% (active)
19,Cn1c2c(c(=O)n(C)c1=O)CN(Cc1ccc3c(c1)OCO3)CN2,4.8%
20,COc1ccc(N2CCN(C(=O)c3ccc4c(c3)OCO4)CC2)cc1,17%
21,CCCC(N)CCCCCC(=O)O (stereo not given),4.3%
22,CC(C)c1ccc(O)c(N)c1,8%
23,CCN(CC(=O)NCc1cccs1)S(=O)(=O)c1cccc(C(C)=O)c1,-12.5%
24,CC1CN(S(=O)(=O)c2ccc(NC(=O)c3ccco3)cc2)CC(C)O1 (stereo not given),-0.1%
25,Cc1nc(N2CCN(C(=O)c3ccco3)CC2)c2c3c(sc2n1)CCC3,2.2%

row,Compound,cytotoxicity
1,CCOC(=O)C1CCN(C(=O)COc2ccc(Br)cc2)CC1,6.3%
2,CCN(CC)c1ccc(NC(=O)c2c(OC)cccc2OC)c(C)c1,-0.6%
3,CCn1c(COc2ccccc2)nnc1SCC(=O)C(C)(C)C,16.4%
4,COC(=O)c1ccc(OC(=O)c2ccco2)cc1,-32.6%
5,CCn1c(=O)c(C(=O)Nn2c(C)nc3ccccc3c2=O)c(O)c2ccccc21,17.6%
6,CCCC(=O)Nc1nnc(-c2ccc(Cl)s2)o1,-1.5%
7,N#Cc1c(NC(=O)CSc2nnnn2C2CCCC2)sc2c1CCCC2,50.4% (active)
8,Cc1onc(-c2ccccc2)c1C(N)=O,50.5% (active)
9,CSC1=C(C#N)C(C)C2=C(CC(C)(C)CC2=O)N1 (stereo not given),-15.4%
10,C=CCn1cnc2c(c1=O)c1nc3ccccc3nc1n2-c1ccc(C)cc1,13.4%
11,COc1ccc(-n2nnc3c(SCC(=O)NCC4CCCO4)ncnc32)cc1 (stereo not given),2.8%
12,COc1cccc(OC)c1C(=O)Nn1c(C2CCC2)nc2ccccc2c1=O,-10.3%
13,N#Cc1c(/N=C/c2ccco2)sc2c1CCC2,0.3%
14,CCn1c(=O)cc(OCC(=O)N2CCN(C(=O)c3ccco3)CC2)c2ccccc21,-0.6%
15,O=C(O)CCN1Cc2ccccc2C1=O,-5.5%
16,COc1ccc(/C=N/n2cc(-c3ccc(OC)cc3)nc2N)cc1,3.7%
17,Cc1cc(Nc2ccccc2)n(-c2nc3ccccc3[nH]2)n1,1.5%
18,COc1ccccc1NC(=O)C1=C(C)Nc2nnnn2C1c1ccncc1 (stereo not given),-9.7%
19,COCCSc1nnc(NC(=O)CSCc2ccccc2)s1,16.5%
20,CC1Cc2ccccc2N1C(=O)CN1C(=O)NC(C)(c2ccc3c(c2)OCCO3)C1=O (stereo not given),1.8%
21,Cc1cc(C)n(-c2nc3c(c(=O)[nH]c(=O)n3C)n2CCc2ccccc2)n1,11.3%
22,COCCn1c(N)c(S(=O)(=O)c2cccs2)c2nc3ccccc3nc21,-1.6%
23,CCOc1ccccc1C1CC(=O)NC2=C1C(=O)CCC2 (stereo not given),16.8%
24,O=C(c1c[nH]c2ccccc12)C(O)C(c1ccccc1)N1CCOCC1 (stereo not given),-15.9%
25,Cc1cc(C)c2c(CN3CCN(C/C=C/c4ccccc4)CC3)cc(=O)oc2c1,72.7% (active)
